In the supplement of paper PMC10849652:
Of roughly 8,800 targets only a part is listed; those with a hit were picked by preference. About 0.5% of all pairs of compound and target were hits.

Key:
Assay in all cases: log2 fold change, soluble protein after heating vs DMSO (PISA); higher = thermal stabilisation; K562 lysate, 10 uM; active = over 0.2 and 3.5 SD of the protein, either way, in both replicates (recomputed)
[1] = compound: NCC(=O)Nc1ccc(-n2nc(C(F)(F)F)cc2-c2ccc3c(ccc4ccccc43)c2)cc1
In short: (§1)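 The values are log-two fold changes in thermal stability compared with solvent controls and come from duplicates. They were obtained by TMTpro 16plex LC-MS/MS, with channel sums equalised, on the supernatant after 21,000xg for 90 min. That supernatant came from crude K562 extract at 1 mg/mL protein treated with 10 μM compound for 30 min, heated for 3 min across 48°C-58°C, pooled and brought to 0.5% NP-40 at 4°C.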

vorinostat = compound: O=C(CCCCCCC(=O)Nc1ccccc1)NO [vorinostat]
In short: as §1

silmitasertib = compound: O=C(O)c1ccc2c(c1)nc(Nc1cccc(Cl)c1)c1ccncc12 [silmitasertib]
In short: as §1

[2] = compound: O=C1NC(=O)C(c2cnc3ccccn23)=C1c1cn2c3c(cc(F)cc13)CN(C(=O)N1CCCCC1)CC2
In short: as §1

entospletinib = compound: c1cn2cc(-c3ccc4cn[nH]c4c3)nc(Nc3ccc(N4CCOCC4)cc3)c2n1 [entospletinib]
In short: as §1

Measured: log2 fold change

SRPK1 (UniProt Q96SB4)
inactive: [1] -0.043 | vorinostat -0.172 | silmitasertib 0.119 | [2] 0 | entospletinib 0.012

STK38 (UniProt Q15208)
active: vorinostat -0.424
inactive: [1] 0.021 | silmitasertib 0.16 | [2] -0.029 | entospletinib 0

SKA1 (UniProt Q96BD8)
active: vorinostat -0.586
inactive: [1] 0.057 | silmitasertib -0.036 | [2] -0.07 | entospletinib -0.021

SLC25A32 (UniProt Q9H2D1)
inactive: [1] 0.053 | vorinostat 0.23 | silmitasertib -0.008 | [2] 0.046 | entospletinib 0.033

SH3BP5L (UniProt Q7L8J4)
inactive: [1] -0.003 | vorinostat -0.025 | silmitasertib -0.068 | [2] 0.051 | entospletinib 0.009

SFN (UniProt P31947)
inactive: [1] -0.001 | vorinostat 0.107 | silmitasertib -0.032 | [2] -0.026 | entospletinib 0.045

SLC25A36 (UniProt Q96CQ1)
inactive: [1] -0.172 | vorinostat -0.071 | silmitasertib 0.001 | [2] 0.033 | entospletinib 0.013

SRRT (UniProt Q9BXP5)
Sequence of UniProt Q9BXP5 (Q9BXP5 whole entry, looked up): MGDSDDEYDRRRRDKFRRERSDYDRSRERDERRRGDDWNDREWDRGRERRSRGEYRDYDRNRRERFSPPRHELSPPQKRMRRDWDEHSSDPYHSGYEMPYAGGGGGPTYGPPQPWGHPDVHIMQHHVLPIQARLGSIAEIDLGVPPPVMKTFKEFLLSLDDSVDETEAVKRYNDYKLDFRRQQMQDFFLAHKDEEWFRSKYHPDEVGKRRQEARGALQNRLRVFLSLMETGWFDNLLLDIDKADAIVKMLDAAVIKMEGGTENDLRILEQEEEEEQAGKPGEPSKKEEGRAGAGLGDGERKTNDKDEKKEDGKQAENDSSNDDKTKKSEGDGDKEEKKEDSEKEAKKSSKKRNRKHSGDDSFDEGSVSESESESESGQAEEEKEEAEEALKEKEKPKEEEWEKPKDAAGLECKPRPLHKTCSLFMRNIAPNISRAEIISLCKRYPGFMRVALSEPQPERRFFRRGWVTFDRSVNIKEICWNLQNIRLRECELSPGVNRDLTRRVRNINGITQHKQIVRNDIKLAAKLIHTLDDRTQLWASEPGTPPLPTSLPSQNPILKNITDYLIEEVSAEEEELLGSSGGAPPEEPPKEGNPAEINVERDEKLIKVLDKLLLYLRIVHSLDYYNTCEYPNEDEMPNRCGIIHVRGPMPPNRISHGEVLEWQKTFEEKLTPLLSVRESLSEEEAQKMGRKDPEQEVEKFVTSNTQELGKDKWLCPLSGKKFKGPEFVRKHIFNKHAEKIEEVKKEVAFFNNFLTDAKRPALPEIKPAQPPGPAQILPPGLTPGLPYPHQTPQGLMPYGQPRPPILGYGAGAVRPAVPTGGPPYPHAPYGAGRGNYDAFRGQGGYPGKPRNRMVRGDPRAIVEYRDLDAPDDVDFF
inactive: [1] -0.036 | silmitasertib 0.044 | [2] -0.008 | entospletinib 0.032
active: vorinostat -0.373

SRGN (UniProt P10124)
inactive: [1] -0.073 | vorinostat 0.132 | silmitasertib -0.123 | [2] -0.087 | entospletinib -0.013

STIM1 (UniProt Q13586)
inactive: [1] 0.026 | vorinostat 0.126 | silmitasertib -0.01 | [2] 0.018 | entospletinib -0.025

SMIM12 (UniProt Q96EX1)
inactive: [1] -0.044 | vorinostat 0.174 | silmitasertib -0.003 | [2] -0.025 | entospletinib -0.058

SORBS3 (UniProt O60504)
Sequence of UniProt O60504 (O60504 whole entry, looked up): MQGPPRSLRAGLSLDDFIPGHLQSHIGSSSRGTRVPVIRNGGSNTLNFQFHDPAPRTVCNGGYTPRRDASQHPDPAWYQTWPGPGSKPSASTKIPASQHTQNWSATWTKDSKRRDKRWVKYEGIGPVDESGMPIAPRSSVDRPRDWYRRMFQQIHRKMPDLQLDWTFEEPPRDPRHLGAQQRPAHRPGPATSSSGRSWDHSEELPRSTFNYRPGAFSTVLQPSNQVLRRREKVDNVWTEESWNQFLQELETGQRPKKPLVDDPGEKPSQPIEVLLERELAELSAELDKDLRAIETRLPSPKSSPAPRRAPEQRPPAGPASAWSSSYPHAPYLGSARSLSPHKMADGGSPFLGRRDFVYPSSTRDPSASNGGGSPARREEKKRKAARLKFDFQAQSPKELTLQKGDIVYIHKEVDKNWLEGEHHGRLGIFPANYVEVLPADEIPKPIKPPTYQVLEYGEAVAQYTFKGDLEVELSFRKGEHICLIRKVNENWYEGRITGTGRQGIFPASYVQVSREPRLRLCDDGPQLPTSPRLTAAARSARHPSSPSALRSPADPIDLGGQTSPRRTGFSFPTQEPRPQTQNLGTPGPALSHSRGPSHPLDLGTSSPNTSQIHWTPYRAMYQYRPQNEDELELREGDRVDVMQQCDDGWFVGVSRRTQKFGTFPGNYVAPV
inactive: [1] -0.122 | silmitasertib 0.057 | [2] 0.031 | entospletinib 0.01
active: vorinostat -0.561

SLC19A1 (UniProt P41440)
inactive: [1] 0.003 | vorinostat 0.01 | silmitasertib -0.024 | [2] -0.054 | entospletinib -0.002

STUB1 (UniProt Q9UNE7)
inactive: [1] -0.012 | silmitasertib 0.015 | [2] 0.006 | entospletinib 0.019
active: vorinostat -0.33

SMG1 (UniProt Q96Q15)
active: vorinostat -0.348
inactive: [1] 0.005 | silmitasertib 0.011 | [2] -0.006 | entospletinib -0.007

SLC38A1 (UniProt Q9H2H9)
inactive: [1] -0.015 | vorinostat 0.099 | silmitasertib 0 | [2] 0.008 | entospletinib -0.015

SMG5 (UniProt Q9UPR3)
active: vorinostat -0.381
inactive: [1] 0.04 | silmitasertib -0.024 | [2] 0.024 | entospletinib -0.023

TARBP1 (UniProt Q13395)
active: vorinostat -0.608
inactive: [1] -0.151 | silmitasertib 0.097 | [2] 0.017 | entospletinib 0.028

SLU7 (UniProt O95391)
inactive: [1] 0.208 | vorinostat 0.012 | silmitasertib -0.037 | [2] 0.046 | entospletinib -0.024

TAPT1 (UniProt Q6NXT6)
inactive: [1] 0.023 | vorinostat 0.09 | silmitasertib 0.007 | [2] 0.023 | entospletinib 0.001

STK11IP (UniProt Q8N1F8)
Sequence of UniProt Q8N1F8 (Q8N1F8 whole entry, looked up): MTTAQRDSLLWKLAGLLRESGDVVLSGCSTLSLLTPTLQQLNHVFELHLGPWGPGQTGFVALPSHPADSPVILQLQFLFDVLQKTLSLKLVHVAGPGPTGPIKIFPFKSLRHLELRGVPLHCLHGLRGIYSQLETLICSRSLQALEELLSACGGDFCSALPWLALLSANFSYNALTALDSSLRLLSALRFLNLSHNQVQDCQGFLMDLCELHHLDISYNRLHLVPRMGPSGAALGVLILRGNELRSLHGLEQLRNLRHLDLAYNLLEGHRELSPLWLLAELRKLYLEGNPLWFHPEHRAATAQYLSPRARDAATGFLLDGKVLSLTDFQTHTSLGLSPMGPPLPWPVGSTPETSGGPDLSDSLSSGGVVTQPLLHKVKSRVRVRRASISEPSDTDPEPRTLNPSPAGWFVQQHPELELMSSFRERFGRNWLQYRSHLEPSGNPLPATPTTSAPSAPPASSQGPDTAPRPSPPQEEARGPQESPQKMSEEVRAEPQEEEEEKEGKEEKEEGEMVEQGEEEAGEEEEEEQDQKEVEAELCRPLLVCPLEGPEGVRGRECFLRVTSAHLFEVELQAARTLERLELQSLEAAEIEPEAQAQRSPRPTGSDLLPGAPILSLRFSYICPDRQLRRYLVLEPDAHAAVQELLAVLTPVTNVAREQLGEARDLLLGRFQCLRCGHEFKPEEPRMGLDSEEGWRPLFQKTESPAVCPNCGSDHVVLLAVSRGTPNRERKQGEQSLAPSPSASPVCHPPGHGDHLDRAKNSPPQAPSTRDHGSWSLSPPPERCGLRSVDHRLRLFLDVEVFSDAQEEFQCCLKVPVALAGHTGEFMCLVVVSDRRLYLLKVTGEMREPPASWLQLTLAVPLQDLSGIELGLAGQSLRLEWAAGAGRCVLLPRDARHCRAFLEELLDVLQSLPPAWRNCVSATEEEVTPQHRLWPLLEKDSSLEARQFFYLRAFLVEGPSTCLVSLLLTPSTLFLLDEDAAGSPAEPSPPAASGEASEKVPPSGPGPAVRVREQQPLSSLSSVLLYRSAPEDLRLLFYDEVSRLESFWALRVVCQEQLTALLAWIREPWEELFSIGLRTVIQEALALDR
inactive: [1] -0.017 | silmitasertib 0.025 | [2] 0.008 | entospletinib 0.024
active: vorinostat -0.254

SPATA5 (UniProt Q8NB90)
Sequence of UniProt Q8NB90 (Q8NB90 whole entry, looked up): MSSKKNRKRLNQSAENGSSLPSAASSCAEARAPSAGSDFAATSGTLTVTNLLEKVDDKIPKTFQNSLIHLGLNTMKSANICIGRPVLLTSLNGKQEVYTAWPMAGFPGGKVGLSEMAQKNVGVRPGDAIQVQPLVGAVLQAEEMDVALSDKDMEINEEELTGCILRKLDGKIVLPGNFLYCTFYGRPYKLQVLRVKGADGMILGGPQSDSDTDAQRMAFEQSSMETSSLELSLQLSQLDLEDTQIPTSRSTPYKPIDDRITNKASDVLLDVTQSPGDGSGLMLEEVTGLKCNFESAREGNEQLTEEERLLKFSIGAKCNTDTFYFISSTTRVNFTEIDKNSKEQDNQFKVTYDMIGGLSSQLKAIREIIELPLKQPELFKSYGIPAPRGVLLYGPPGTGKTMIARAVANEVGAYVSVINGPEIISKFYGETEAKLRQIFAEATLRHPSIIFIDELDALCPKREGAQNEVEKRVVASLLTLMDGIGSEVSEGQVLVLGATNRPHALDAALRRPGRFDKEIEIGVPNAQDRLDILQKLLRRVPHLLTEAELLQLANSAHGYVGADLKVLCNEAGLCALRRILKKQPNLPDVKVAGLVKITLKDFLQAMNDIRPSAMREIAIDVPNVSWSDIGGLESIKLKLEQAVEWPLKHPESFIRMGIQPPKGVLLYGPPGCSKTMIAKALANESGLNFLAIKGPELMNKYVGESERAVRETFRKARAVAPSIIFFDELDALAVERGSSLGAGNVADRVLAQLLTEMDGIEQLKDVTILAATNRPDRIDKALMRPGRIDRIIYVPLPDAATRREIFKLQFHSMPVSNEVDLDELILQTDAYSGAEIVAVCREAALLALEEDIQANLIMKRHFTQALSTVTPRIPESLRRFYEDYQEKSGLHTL
inactive: [1] 0.005 | vorinostat -0.247 | silmitasertib 0.048 | [2] -0.011 | entospletinib 0.013

SH3BP2 isoform 4 (UniProt P78314)
inactive: [1] 0.08 | vorinostat -0.27 | silmitasertib 0.092 | [2] -0.017

SMAD2 (UniProt Q15796)
active: vorinostat -0.752
inactive: [1] -0.025 | silmitasertib -0.051 | [2] 0.008 | entospletinib -0.049

SLC39A11 (UniProt Q8N1S5)
inactive: [1] -0.076 | vorinostat 0.103 | silmitasertib -0.015 | [2] 0.058 | entospletinib -0.137

SRM (UniProt P19623)
Sequence of UniProt P19623 (P19623 whole entry, looked up): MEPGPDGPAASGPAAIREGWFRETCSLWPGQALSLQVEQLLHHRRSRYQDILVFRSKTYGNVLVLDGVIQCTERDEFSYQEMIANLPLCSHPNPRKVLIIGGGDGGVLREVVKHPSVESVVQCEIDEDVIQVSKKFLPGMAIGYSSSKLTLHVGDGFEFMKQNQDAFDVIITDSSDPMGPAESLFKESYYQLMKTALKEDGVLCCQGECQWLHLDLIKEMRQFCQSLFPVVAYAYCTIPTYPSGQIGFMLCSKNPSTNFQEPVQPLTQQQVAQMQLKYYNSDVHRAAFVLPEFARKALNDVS
inactive: [1] 0.009 | vorinostat -0.029 | silmitasertib 0.008 | [2] 0.052 | entospletinib 0.001

SMAD9 (UniProt O15198)
inactive: [1] 0.007 | silmitasertib 0.023 | [2] -0.012 | entospletinib 0.017
active: vorinostat -0.436

SH3BGRL2 (UniProt Q9UJC5)
inactive: [1] -0.003 | vorinostat 0.153 | silmitasertib -0.011 | [2] 0.099 | entospletinib 0.04

SMG6 (UniProt Q86US8)
active: vorinostat -0.3
inactive: [1] 0.119 | silmitasertib 0.015 | [2] -0.012 | entospletinib 0.024

SRSF9 (UniProt Q13242)
Sequence of UniProt Q13242 (Q13242 whole entry, looked up): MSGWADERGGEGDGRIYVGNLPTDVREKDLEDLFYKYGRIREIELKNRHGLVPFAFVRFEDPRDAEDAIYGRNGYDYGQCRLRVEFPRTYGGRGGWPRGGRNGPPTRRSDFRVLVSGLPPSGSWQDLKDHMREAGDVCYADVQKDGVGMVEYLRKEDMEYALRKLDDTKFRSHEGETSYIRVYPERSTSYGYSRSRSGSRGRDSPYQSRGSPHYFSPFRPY
inactive: [1] -0.182 | vorinostat -0.113 | silmitasertib 0.069 | [2] -0.035 | entospletinib 0.007

SNRPF (UniProt P62306)
inactive: [1] -0.019 | vorinostat -0.014 | silmitasertib -0.001 | [2] -0.01 | entospletinib -0.016

SLC35A3 isoform 2 (UniProt Q9Y2D2)
inactive: [1] -0.022 | vorinostat 0.091 | silmitasertib -0.07 | [2] 0.019 | entospletinib 0

SMC6 (UniProt Q96SB8)
active: vorinostat -0.245
inactive: [1] -0.006 | silmitasertib -0.022 | [2] 0.019 | entospletinib -0.013

SNAP23 (UniProt O00161)
inactive: [1] -0.017 | vorinostat 0.052 | silmitasertib -0.067 | [2] -0.016 | entospletinib 0.004

SKA2 (UniProt Q8WVK7)
Sequence of UniProt Q8WVK7 (Q8WVK7 whole entry, looked up): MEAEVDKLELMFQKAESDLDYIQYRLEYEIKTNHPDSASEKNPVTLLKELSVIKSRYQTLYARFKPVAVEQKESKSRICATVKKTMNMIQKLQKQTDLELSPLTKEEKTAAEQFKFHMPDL
active: vorinostat -0.364
inactive: [1] 0.086 | silmitasertib -0.035 | [2] 0.067 | entospletinib -0.028

STK24 (UniProt B4DR80)
inactive: [1] 0.023 | vorinostat 0.029 | silmitasertib -0.014 | [2] -0.033 | entospletinib 0.001

SYK (UniProt P43405)
inactive: [1] 0.135 | vorinostat -0.138 | silmitasertib 0.053 | [2] 0.016 | entospletinib -0.079

SNRPD2 (UniProt K7EJB5)
active: vorinostat 0.493
inactive: [1] 0.119 | silmitasertib 0.056 | [2] -0.1 | entospletinib -0.004

STMN3 (UniProt Q9NZ72)
Sequence of UniProt Q9NZ72 (Q9NZ72 whole entry, looked up): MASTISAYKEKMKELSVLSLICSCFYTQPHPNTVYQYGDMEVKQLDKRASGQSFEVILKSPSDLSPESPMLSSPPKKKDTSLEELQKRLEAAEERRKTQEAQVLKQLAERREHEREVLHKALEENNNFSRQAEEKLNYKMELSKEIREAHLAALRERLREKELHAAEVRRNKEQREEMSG
inactive: [1] -0.028 | vorinostat 0.065 | silmitasertib -0.033 | [2] -0.004 | entospletinib 0.07

SYNE2 isoform 2 (UniProt Q8WXH0)
inactive: [1] 0.071 | vorinostat 0.088 | silmitasertib -0.015 | [2] 0.051 | entospletinib -0.003

SFR1 isoform 2 (UniProt Q86XK3)
inactive: [1] 0.092 | vorinostat -0.074 | silmitasertib 0.023 | [2] -0.026 | entospletinib -0.043

SLC11A2 isoform 3 (UniProt P49281)
Sequence of UniProt P49281 (P49281 whole entry, looked up): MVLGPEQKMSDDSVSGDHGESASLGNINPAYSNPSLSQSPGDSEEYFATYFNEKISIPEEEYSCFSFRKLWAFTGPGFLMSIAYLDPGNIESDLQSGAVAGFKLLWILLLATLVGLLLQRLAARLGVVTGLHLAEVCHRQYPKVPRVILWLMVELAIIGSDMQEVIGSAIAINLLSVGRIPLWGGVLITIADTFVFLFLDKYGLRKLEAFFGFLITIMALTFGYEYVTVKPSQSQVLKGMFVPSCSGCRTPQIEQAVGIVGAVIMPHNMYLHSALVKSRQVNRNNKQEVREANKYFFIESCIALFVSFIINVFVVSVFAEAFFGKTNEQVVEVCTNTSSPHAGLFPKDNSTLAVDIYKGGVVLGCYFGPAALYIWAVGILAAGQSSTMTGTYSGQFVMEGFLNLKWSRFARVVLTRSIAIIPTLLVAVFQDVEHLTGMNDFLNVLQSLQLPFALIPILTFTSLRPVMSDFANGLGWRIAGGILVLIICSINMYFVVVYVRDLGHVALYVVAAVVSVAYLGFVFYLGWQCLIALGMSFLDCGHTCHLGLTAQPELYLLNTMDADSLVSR
inactive: [1] -0.011 | vorinostat 0 | silmitasertib -0.047 | [2] 0.013 | entospletinib -0.054

SF3B6 (UniProt Q9Y3B4)
active: vorinostat -0.273
inactive: [1] 0.018 | silmitasertib 0.026 | [2] 0.007 | entospletinib -0.015

STOML2 (UniProt Q9UJZ1)
inactive: [1] 0.03 | vorinostat 0.129 | silmitasertib -0.021 | [2] 0.028 | entospletinib 0.011

SULT1A1 (UniProt P50225)
inactive: [1] 0.077 | silmitasertib 0.036 | [2] -0.021 | entospletinib 0.071
active: vorinostat -0.273

SRP54 (UniProt P61011)
active: vorinostat -0.241
inactive: [1] 0.003 | silmitasertib 0.008 | [2] 0.021 | entospletinib -0.004

SLC25A25 isoform 3 (UniProt Q6KCM7)
inactive: [1] 0.016 | vorinostat 0.054 | silmitasertib 0.02 | [2] -0.036 | entospletinib 0.001

TARDBP (UniProt Q13148)
active: vorinostat -0.44
inactive: [1] 0.044 | silmitasertib 0.086 | [2] -0.268 | entospletinib -0.027

TAF6L (UniProt Q9Y6J9)
inactive: [1] -0.022 | vorinostat -0.086 | silmitasertib 0.013 | [2] -0.033 | entospletinib -0.08

STAU1 (UniProt O95793)
inactive: [1] 0.045 | vorinostat -0.035 | silmitasertib 0.017 | [2] -0.009 | entospletinib 0.009

SNCA (UniProt P37840)
inactive: [1] 0.069 | vorinostat 0.161 | silmitasertib -0.235 | [2] -0.023 | entospletinib -0.126

SLC27A4 (UniProt Q6P1M0)
inactive: [1] -0.127 | silmitasertib 0.016 | [2] -0.002 | entospletinib 0.07
active: vorinostat -0.257

STAR (UniProt P49675)
inactive: [1] 0.002 | vorinostat -0.044 | silmitasertib -0.028 | [2] -0.031 | entospletinib -0.103
